# The list is not random: actives were taken first. Their share in the collection is about 10%.
# G9a inh: qHTS Assay for Inhibitors of Histone Lysine Methyltransferase G9a. Histone-lysine N-methyltransferase EHMT2 (Homo sapiens), Q96KQ7. G9a H3K9 monomethylation, AlphaScreen, 2 h. Potency, µM (highest dose often 102 µM), for the others: top-dose activity, negative = inhibition, most hits filed as inhibitors. 350,000 compounds, 8.8% hits. AID 504332, 2011; further: on the % scale 0 is the no-effect control and ±100 the full control effect; nearly all actives have a fitted effect of over 75% in size
#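 AlphaScreen detection with an anti-monomethyl H3K9 antibody quantified product after a 2 h room-temperature reaction containing 500 nM biotinylated H3K9 peptide, 20 µM SAM and 20 nM enzyme, which had been preincubated 15 min with compound.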
# GLS inh: qHTS for Inhibitors of Glutaminase (GLS); 410,000 compounds, 0.21% hits; Glutaminase kidney isoform, mitochondrial (Homo sapiens), O94925; GLS enzymatic activity, qHTS titration; Potency, µM (highest dose often 45.5 µM), without a hit: top-dose activity change, negative = inhibition, actives largely listed as inhibitors; further: on the % scale 0 is the no-effect control and ±100 the full control effect
#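 Assay buffer: 45 mM KH2PO4 pH 8.2, 0.02% Tween-20. hKGA acts on L-glutamine (1 mM solution added); product glutamate is reported by an oxidase/peroxidase Amplex Red coupling, with fluorescence taken at baseline and 30 min.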
# BAZ2B block: qHTS Assay for Inhibitors of BAZ2B | Bromodomain adjacent to zinc finger domain protein 2B (Homo sapiens), Q9UIF8 | AlphaScreen BAZ2B-H3K14Ac peptide displacement | Potency, µM (highest dose often 114 µM), for the others: top-dose activity change, negative = inhibition, most hits filed as inhibitors | 360,000 compounds, 4.4% hits | AID 504333, 2011; further: on the % scale 0 is the no-effect control and ±100 the full control effect; nearly all actives have a fitted effect of over 60% in size
#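 Complex of BAZ2B and biotin-H3K14Ac (50 nM apiece) forms over 30 min at RT, then faces library compounds up to 110 uM for another 30 min; AlphaScreen beads added, 20 min dark incubation, luminescence read.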
# HP1b chromo inh: HTS for Inhibitors of HP1-beta Chromodomain Interactions with Methylated Histone Tails; Chromobox protein homolog 1 (Homo sapiens), P83916; AlphaScreen HP1-beta / biotin-H3K9me3 peptide binding; Potency, µM (doses to about 114 µM), without a hit: at the highest dose activity change, negative = inhibition, hits mostly inhibitors; 390,000 compounds, 0.56% hits; AID 540317, 2011; further: nearly all actives have a fitted effect of over 70% in size
#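 HP1-beta protein (50 nM final) preincubated 30 min at room temperature with biotinylated H3(1-18)K9me3 peptide (50 nM) in PBS pH 7.4, 0.01% Tween-20, then compound added for 30 min. AlphaScreen streptavidin donor/nickel chelate acceptor beads (10 ug/mL final), 30 min dark, luminescence read.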
# JMJD2A Tudor: qHTS Assay for Inhibitors of JMJD2A-Tudor Domain. Lysine-specific demethylase 4A (Homo sapiens), O75164. AlphaScreen JMJD2A-Tudor / H3K4me3 peptide binding. Potency, µM (series often up to 114 µM), without a hit: at the top dose activity change, negative = inhibition, most hits filed as inhibitors. 390,000 compounds, 4.4% hits. AID 504339, 2011; further: on the % scale 0 is the no-effect control and ±100 the full control effect; nearly all actives have a fitted effect of over 50% in size
# Target sequence (O75164 whole entry, looked up, the tested form may be a part): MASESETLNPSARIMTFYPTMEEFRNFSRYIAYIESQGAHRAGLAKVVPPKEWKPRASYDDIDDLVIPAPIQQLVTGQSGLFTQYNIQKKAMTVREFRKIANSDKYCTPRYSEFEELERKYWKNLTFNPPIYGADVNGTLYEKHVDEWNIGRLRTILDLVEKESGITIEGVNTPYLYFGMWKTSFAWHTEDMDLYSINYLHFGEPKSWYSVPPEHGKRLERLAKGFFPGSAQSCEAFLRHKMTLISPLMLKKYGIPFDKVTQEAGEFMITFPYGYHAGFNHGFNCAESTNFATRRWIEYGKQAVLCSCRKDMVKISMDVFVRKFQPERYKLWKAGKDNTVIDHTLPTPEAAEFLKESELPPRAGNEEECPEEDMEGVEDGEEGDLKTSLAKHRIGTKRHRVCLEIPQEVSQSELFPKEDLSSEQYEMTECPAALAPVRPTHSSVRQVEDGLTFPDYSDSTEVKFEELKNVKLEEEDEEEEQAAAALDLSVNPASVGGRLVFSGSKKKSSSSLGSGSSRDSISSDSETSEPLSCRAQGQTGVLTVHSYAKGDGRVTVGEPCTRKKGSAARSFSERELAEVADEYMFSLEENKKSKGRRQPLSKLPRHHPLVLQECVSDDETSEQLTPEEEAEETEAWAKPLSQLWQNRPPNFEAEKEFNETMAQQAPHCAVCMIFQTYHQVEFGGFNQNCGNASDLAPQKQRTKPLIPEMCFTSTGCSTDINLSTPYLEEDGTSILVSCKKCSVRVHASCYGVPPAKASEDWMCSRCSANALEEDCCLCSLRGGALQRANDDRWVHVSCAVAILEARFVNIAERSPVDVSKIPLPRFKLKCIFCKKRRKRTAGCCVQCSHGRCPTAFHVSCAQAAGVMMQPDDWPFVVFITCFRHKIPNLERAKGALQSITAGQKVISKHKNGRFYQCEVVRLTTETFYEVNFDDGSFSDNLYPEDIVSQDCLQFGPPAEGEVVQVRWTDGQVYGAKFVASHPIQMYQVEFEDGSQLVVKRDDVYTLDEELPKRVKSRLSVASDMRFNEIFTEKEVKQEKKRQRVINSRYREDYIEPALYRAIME
# Numbers without * were called inactive; ? = inconclusive; nt = not tested or not shown; ! = not confirmed by another sample; [ ] = dose if it differs, or a comment. The call rests on the fitted dose curve; in most records, active means well fitted curve in the direction sought with a large enough effect; inconclusive means small, poorly fitted or top-dose-only effect, or another doubt; inactive means no such curve, though single readings can be large; an effect the other way counts as inactive or inconclusive. Potency means the concentration at half of the fitted maximal effect.
SMILES,G9a inh,GLS inh,BAZ2B block,HP1b chromo inh,JMJD2A Tudor
COc1cccc(N2CC(C(=O)Nc3nnc(SCC(=O)c4ccccc4)s3)CC2=O)c1 (stereo unspecified),-21.9%,14.3%,5.8%,12.7%,-13.1%
COc1ccc(NC(=O)C2C3C=CC(O3)C2C(=O)O)cc1 (stereo unspecified),39.8µM*,10.9%,-0.7%,24.8%,-18.5%
Cc1cccc(NC(=S)NC(=O)c2ccco2)c1C,?,2.2%,-25.2%,29.7%,-1.1%
COc1ccccc1C(=O)Nc1nnc(SCC(=O)NCC2CCCO2)s1 (stereo unspecified),nt,5.6%,-25.1%,23.6%,-5.2%
Cc1cc(C)n2[nH]c(=O)c(N=Nc3ccc(S(N)(=O)=O)cc3)c2n1,-43.4%,0.4%,-21.8%,22.5%,?
Cc1ccc(C(=O)OCc2nc3ccsc3c(=O)[nH]2)o1,20.8%[2.33 µM],1.5%,22.6%,21.4%,-5.5%
CC(C)Oc1ncnc2c1[nH]c1ccccc12,5.0%,-4.5%,2.1%,51.2%,-12.1%
O=C(CCn1cnc(-c2ccccc2)c1-c1ccccc1)N/N=C/c1ccc(O)cc1,?,14.5%,?,?,25.1µM*
CC(=O)c1ccc(NC(=O)CSc2ccsc2[N+](=O)[O-])cc1,50.1µM*,5.0%,35.5µM*,-3.2%,?
CC1(C)C(N(O)C(=O)Nc2ccc(Cl)cc2)N(c2ccc(Cl)cc2)C(=O)N1CC(=O)NN (stereo unspecified),15.4%[12.7 µM],?,-2.2%,25.8%,-29.3%
CCOC(=O)NNc1ccc2nonc2c1[N+](=O)[O-],nt,-4.1%,39.8µM*,?,56.2µM*
Cc1sc2nc(CN3CCOCC3)nc(Cl)c2c1C,-4.9%[59 µM],-2.0%,5.7%,34.7%,-13.2%
CN(C)CCC=C1c2ccccc2C=Cc2ccccc21,14.1µM*!,-3.6%,-20.2%,38.0%,-25.5%
Cc1nn(C(C)C(=O)NCCCN2CCCCC2C)c(=O)c2c1sc1ccccc12 (stereo unspecified),24.2%,-0.2%,-16.1%,37.1%,-4.3%
O=C1SCCC1NS(=O)(=O)c1ccccc1[N+](=O)[O-] (stereo unspecified),44.7µM*,6.0%,-16.0%,11.6%,-14.1%
Cn1c(=S)[nH]c2sc3c(c2c1=O)CCC(C(C)(C)C)C3 (stereo unspecified),39.8µM*,nt,2.8%,nt,nt
O=c1c2ccccc2sn1-c1cc(S(=O)(=O)N2CCOCC2)ccc1N1CCCC1,?,?,14.1µM*,-41.1%,22.4µM*
Clc1cccc(-c2csc(Nc3cccnc3)n2)c1,44.7µM*,7.0%,-3.5%,12.6%,-7.2%
COc1ccc(C(C)=O)cc1Cn1c(C)c(C(=O)NCC(C)C)sc1=O,nt,3.0%,nt,nt,nt
COc1ccc(NC(=O)Nc2cnccn2)c(OC)c1,nt,7.1%,0.9%,19.9%,-9.9%
CCOc1ccc2c(c1)[nH]c(=S)n2C,7.94µM*,-9.4%,-14.6%,-33.7%,56.2µM*
CC1=C(C(=O)N(C(C)C)C(C)C)CC(CC(=O)NC2CCCC2)C(=O)N1Cc1ccccc1 (stereo unspecified),nt,3.1%,nt,nt,nt
COc1ccc(NC(=O)C2CCN(C3=NS(=O)(=O)C(c4ccc(C)c(C)c4)=C3C)CC2)c(OC)c1,44.5%[59 µM],1.6%,2.8%,?,-21.0%
CN1CCc2cc(NC(=O)Nc3cccnc3)ccc21,43.9%[12.7 µM],nt,nt,nt,nt
O=C1NN(c2cccc(Br)c2)C(=O)/C1=C\c1ccc(O)cc1,3.55µM*,-0.2%,-35.8%,1.9%,-25.4%
SMILES,G9a inh,GLS inh,BAZ2B block,HP1b chromo inh,JMJD2A Tudor
N=C1/C(=C\c2coc3ccccc3c2=O)C(=O)N=C2SC(c3ccncc3)=NN12,?,?,?,?,56.2µM*
O=C(C1=C(O)C(=O)N(CCN2CCOCC2)C1c1ccc(F)cc1)c1cccs1 (stereo unspecified),70.8µM*,-1.2%,10.5%,35.3%,-8.6%
N=C1/C(=C/c2coc3ccccc3c2=O)C(=O)N=C2SC(c3ccco3)=NN12,nt,-38.9%,70.8µM*,-32.9%,?
O=C(c1cccs1)N1CCN(Cc2cccc([N+](=O)[O-])c2)CC1,11.2µM*,0.9%,28.2µM*,?,20µM*
CC(=O)c1ccc(NC(=O)C(C)N2CCN(C/C=C/c3ccccc3)CC2)cc1 (stereo unspecified),-9.4%,-14.3%,?,6.0%,-21.4%
O=C(N/N=C/C(Cl)=C/c1ccccc1)c1ccco1,nt,11.6%,-3.6%,-20.3%,-18.9%
COc1ccc(OCCCc2c(C)n[nH]c2C)cc1,?,12.3%,?,0.9%,-27.1%
CS(=O)(=O)N1CCN(c2ccc([N+](=O)[O-])c(NCc3ccc(Cl)cc3)c2)CC1,24.7%[59 µM],12.0%,?,8.4%,89.1µM*
COc1cccc(-c2nc(N3CCN(C)CC3)c3ccccc3n2)c1O,?,35.0%,?,-4.6%,?
O=[N+]([O-])c1cccc(N=Nc2ccc(O)cc2O)c1,nt,13.1%,nt,-11.7%[57 µM],?
CC(=O)N1CCC(N(CCN2CCOCC2)C(=S)Nc2cc(C)cc(C)c2)CC1,-17.0%,19.6%,-20.3%,40.5%,5.6%
Cc1cccc(C)c1NCc1n[nH]c(=S)n1-c1ccccc1,11.2µM*,4.3%,-25.1%,23.4%,39.8µM*
COc1cccc(N(C(=O)c2snc(C(N)=O)c2N)C(C(=O)NCC2CCCO2)c2cccs2)c1 (stereo unspecified),35.5µM*,7.9%,-3.0%,-13.1%,-26.4%
Cc1nnc(SCC(=O)NCc2cccc(F)c2)c2nn(-c3ccccc3)c(C)c12,-26.7%[59 µM],-1.1%,-20.9%,17.1%,-10.7%
CC(CC(=O)O)Nc1ccccc1O (stereo unspecified),2µM*,-15.1%,44.7µM*,-10.5%,0.1µM*
CCn1cc(C(=O)NCc2ccccc2)c(=O)c2cc(S(=O)(=O)N3CCOCC3)ccc21,-7.2%[59 µM],4.6%,nt,22.8%,-14.0%
Cc1oc(-c2ccc(C(=O)N(C)Cc3ccccc3)cc2)nc1CN1CCc2ccccc21,?,3.2%,25.1µM*,-21.8%[57 µM],28.2µM*
CCOC(=O)c1cccc(NC(=O)/C=C/c2ccc([N+](=O)[O-])cc2)c1,-5.0%[59 µM],9.3%,-30.1%,28.8%,-1.6%
CCOC(=O)/C(C#N)=C\c1c(OCC)n(CC)c2ccccc12,-1.5%[59 µM],-26.6%,8.1%,103.4%,9.4%
O=C(O)c1ccccc1SC1CC(=O)N(c2cccc3ccccc23)C1=O (stereo unspecified),nt,-0.6%,?,?,22.4µM*
O=C(CSc1cccc[n+]1[O-])c1ccccc1Br,0.501µM*,3.1%,-28.1%,12.4%,-10.3%
COc1ccc(-c2ccc(SCC(=O)c3ccc(F)cc3)nn2)cc1OC,35.5µM*,-2.0%,3.9%,13.8%,-11.2%
Cc1ccccc1NC(=O)C1C2C=CC(C3CC23)C1C(=O)O (stereo unspecified),-35.0%,42.5%,-8.7%,19.5%,5.6%

# Screens (PubChem)
